From PubChem BioAssay
Hits are enriched below; roughly 9.3% of the tested compounds scored in any of these assays.
HCMV inh: human cytomegalovirus inhibition; HFF cells, HCMV-luciferase reporter, 72 h; active compounds read low; activity change, negative = inhibition, % at 57.5 µM; 410,000 tested, 4.5% active; in the data active = activity change below about -60%; inconclusive = no clear call, values can overlap the other calls; inactive = above about -39%
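Screen run at 2 compound doses on HFFs infected with reporter HCMV, MOI 1 PFU/cell. Luciferase activity from cell lysates at 72 h post infection gave inhibition relative to buffer-only and Salinomycin wells.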
Vaccinia Venus: vaccinia inhibition (Venus reporter). Vaccinia virus Venus reporter expression, fluorescence. Potency, µM (top dose mostly 36.5 µM), for the others: top-dose activity change, negative = inhibition, actives largely listed as inhibitors. 330,000 tested, 0.46% active. AID 720580; calls by dose curve; tested in A549 cells; note: potency is the fitted concentration of half-maximal effect; nearly all actives have a fitted effect of over 30% in size
Sm TGR inh: inhibitors of Schistosoma mansoni thioredoxin glutathione reductase; purified TGR, DTNB reduction, TNB absorbance 405 nm; Potency, µM (highest dose often 114 µM), for inactives: top-dose activity change, negative = inhibition, usual class: inhibitors; AID 485364; 360,000 tested, 3% active; note: potency is the fitted concentration of half-maximal effect; nearly all actives have a fitted effect of over 60% in size
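Kinetic colorimetric format: TGR-catalysed, NADPH-driven DTNB reduction monitored via TNB absorbance. Enzyme dispensed at 20 nM; compound exposure 15 min at room temperature before reaction start.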
Vaccinia mCherry: vaccinia inhibition (mCherry reporter); Vaccinia virus mCherry reporter infection, fluorescence; Potency, µM (titrated, usually from 36.5 µM), for inactives: at the top dose activity change, negative = inhibition, hits mostly inhibitors; 310,000 tested, 0.63% active; AID 720579; calls by dose curve; tested in A549 cells; note: potency is the fitted concentration of half-maximal effect; nearly all actives have a fitted effect of over 35% in size
FMDV antiviral: blocks foot and mouth disease virus; FMDV antiviral cell-based qHTS; 410,000 tested, 1.2% active; Potency, µM (top dose mostly 57.9 µM), for the others: top-dose activity change, negative = inhibition, actives largely listed as inhibitors; calls by dose curve; tested in HEK293T cells; note: read-out not given here; potency is the fitted concentration of half-maximal effect; nearly all actives have a fitted effect of over 45% in size
HCV inhibitor: inhibitors of hepatitis C virus infection; 340,000 tested, 3.4% active; Huh7.5.1 HCVcc-Cre infection, luciferase reporter, 44 h; Potency, µM (doses to about 41.8 µM), for the others: top-dose activity change, negative = inhibition, most hits filed as inhibitors; note: potency is the fitted concentration of half-maximal effect
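Infectious HCVcc-Cre (~0.5 moi) was added to cells just after compound, with cells seeded 4 h earlier at 1,000 per well. Luciferase activity after 44 h culture reported infection; substrate was incubated 15 min at room temperature before reading.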
The depositor's hits bear a star; i = inactive; ? = inconclusive; / = no result given; ! = a repeat was not active; [ ] = remark or other dose. Unless noted, calls come from the whole dose curve; as a rule, active = well fitted curve in the direction sought with a large enough effect; inconclusive = small, poorly fitted or top-dose-only effect, or another doubt; inactive = no such curve, though single readings can be large; an effect the other way counts as inactive or inconclusive. % is set by controls: 0 for no effect and ±100 for the full control effect.

SMILES	HCMV inh	Vaccinia Venus	Sm TGR inh	Vaccinia mCherry	FMDV antiviral	HCV inhibitor
Cc1ccc(Cl)cc1N1CCN(C(=O)c2noc(C(C)C)c2[N+](=O)[O-])CC1	-92*	/	0%	/	-28%	3.5µM*
CN1CCc2c(sc(NC(=O)c3ccco3)c2C(N)=O)C1	16	-21%	0%	i	-12%	/
Cc1ccc(N=CC2=C(O)CC(c3ccccc3Cl)CC2=O)cc1 (centres undefined)	45	/	0%	/	17%	14%
CN(C)C(=O)CCc1ccc2c3c([nH]c2c1)[C@]1(CCC2CCCC2)[C@@H](C(=O)N2CCOCC2)C[C@H](CC(=O)NCc2cccc(C(F)(F)F)c2)C(=O)N1CC3	?	?	/	-24%	-24%	25µM*
CC[n+]1c(/C=C/N(C)c2ccccc2)n(-c2ccccc2)c2ccc(-c3nc4ccccc4s3)cc21	/	4.5µM*	-31%	?	6.3µM*	5.6µM*
COc1cc(CN2CCCC(C(=O)c3ccc4c5c(cccc35)CC4)C2)cc(OC)c1O (centres undefined)	10	/	14µM*	/	-17%	?
O=[N+]([O-])c1ccc(-c2ccccc2)c([As](=O)(O)O)c1	-91*	-2%	2µM*	i	-24%	-24%
CC1CC(C)CN(CCCNC(=O)Cn2ncc3c(=O)oc4ccccc4c32)C1 (centres undefined)	-8	-10%	1%	-15%	0%	1%
O=C1CC(c2ccco2)CC(O)=C1C=NCCN1CCNCC1 (centres undefined)	65	/	40µM*	/	-14%	16%
Cc1ccc2cc(CN(CC3CCCO3)C(=S)NCc3ccco3)c(=O)[nH]c2c1C (centres undefined)	-63*	-11%	-19%	-19%	32%	?
Cc1nn(CC(=O)NC(C)c2ccccc2)c(=O)c2cc3occc3n12 (centres undefined)	-14	-5%	0%	-16%	0%	/
COC(=O)C1CC(=O)N(CCc2c[nH]c3ccccc23)C1 (centres undefined)	21	-7%	-5%	i	0%	4%
CCOC(=O)N1CCN(Cc2nc3ccc([N+](=O)[O-])cc3c(=O)n2-c2ccc(OC)cc2OC)CC1	61	0%	40µM*	22%	-3%	-17%
NC(=O)c1c(NC(=O)c2noc3c2CCCC3)sc2c1CCCC2	80	-16%[7.34 µM]	0%	i[7.34 µM]	23%	/
S=C1SCN(CCc2ccccc2)CN1CCc1ccccc1	?	-21%	/	-26%	0%	/
Cc1ccc(/C=C/C(=O)Nc2ccncc2)o1	-10	-15%	8.9µM*	i	0%	14%
CCc1ccn2cc(-c3cc(-c4ccccc4)no3)nc2c1	-95*	/	26%	/	3.2µM*	10µM*
COc1ccc(CCNC(=O)[C@H](C)N2C(=O)N3CCc4c([nH]c5ccccc45)[C@@]3(C)C2=O)cc1	18	-25%	0%	-4%	?	4.5µM*
CC(Oc1ccc2c3c(c(=O)oc2c1)CCC3)C(=O)NCc1ccccn1 (centres undefined)	?	/	-1%	/	-9%	-15%
Cc1ccc(/C=C/C(=O)OCC(=O)NC(C)C)o1	-23	-14%	50µM*	-3%	-7%	?
CCC(=O)OCC(=O)N=c1sccn1Cc1ccccc1Cl	-25	-11%	-7%	-13%	-4%	-18%
Cc1cccc(NC(=O)c2ccc3c(=O)n4c(nc3c2)CCCCC4)n1	72	-11%	5%	-20%	-69%	14µM*
O=C(CN1CCOc2ccccc21)NCc1ccco1	15	-6%	50µM*	-8%	-4%	7%
O=C(O)C1CC=CCC1C(=O)NCCCCc1ccccc1 (centres undefined)	46	-16%	-20%	i	10%	10%
COc1cc([N+](=O)[O-])c2ncccc2c1[N+](=O)[O-]	/	13%	/	-3%	-17%	/
SMILES	HCMV inh	Vaccinia Venus	Sm TGR inh	Vaccinia mCherry	FMDV antiviral	HCV inhibitor
CCN(CCO)C1CC(=O)N(c2ccccc2C)C1=O (centres undefined)	/	/	6.3µM*	/	-5%	6%
Nc1nccc(/C=C/c2ccc(Cl)cc2)n1	80	?	12%	-8%	21%	-26%
CCc1ccc(NC2=NCC(=O)N2Cc2ccc3c(c2)OCO3)cc1	81	-12%	3%	-2%	0%	1%
O=C(CN1CCN(C(=O)CNC(=O)c2ccc3c(c2)OCO3)CC1)Nc1ccccc1Cl	-1	/	-14%	/	?	13%
Cc1ccc(NC(=O)CSc2ncc3c(n2)-c2ccc(Cl)cc2N(C)S3(=O)=O)cc1F	-16	-8%	1%	-18%	-16%	/
CCOC(=O)[C@]12Cc3cc(Cl)ccc3[C@H]1N(Cc1ccccc1)C(=O)c1ccccc12	-34	-2%	/	?	?	-13%[8.37 µM]
Cc1cccc(NC(=O)CN(C)S(=O)(=O)c2cnc[nH]2)c1C	14	-3%	-3%	-1%	6%	/
O=C(CN1CCCCCC1)Nc1cc(C(F)(F)F)ccc1Cl	?	-7%	-16%	-11%	-18%	-3%
Nc1nnc(SCC(=O)NC2CCCC2)s1	-13	/	1%	/	2%	19%
COc1ccc(C(=O)C2CCCN(C(=O)c3ccccc3C(C)=O)C2)cc1F (centres undefined)	?	-3%	40µM*	i	12%	-3%
COc1ccc(N2CCN(C(=O)CN(CCc3ccccc3)S(C)(=O)=O)CC2)cc1	-24	?	0%	1.8µM*	/	-19%
Cc1cccc(NC(=O)c2ccc3oc(=O)c(S(=O)(=O)c4ccc(F)cc4)cc3c2)c1C	46	-3%	16%	-13%	32µM*	/
Fc1ccc(Oc2cc(N3CCOCC3)nc(-c3ccccc3)n2)c(F)c1	-23	-23%	26%	-29%	-10%	?
COC(=O)c1cccc(Nc2ncnc3ccc(C)cc23)c1	-15	-17%	12%	-24%	/	-23%
O=C(Nc1nc(-c2ccccc2)cs1)c1ccc2c(=O)n3c(nc2c1)CCCCC3	-90*	/	4%	/	16µM*	2.5µM*
